Compounds with a hit are over-represented: about 2.5% of the library has one in this group of screens.
GALK inh: inhibits human galactokinase | P51570 | recombinant GALK, Kinase-Glo ATP luminescence, 1 h | Potency, µM (titrated, usually from 57.5 µM), most hits filed as inhibitors | 44,000 tested, under 10 active | AID 1347072
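Reactions with and without enzyme served as controls. GALK at 5 nM phosphorylates 100 uM galactose using 35 uM ATP (HEPES pH 8.0, Mg2+) for 1 h at RT, with luminescence read 10 min after adding Kinase-Glo Plus.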
B2AR arrestin ag: beta-arrestin recruitment by human beta2-adrenergic receptor ligands | AID 1347077 | Potency, µM (highest dose often 46.1 µM), most hits filed as activators | HTLA Tango cells, beta-arrestin recruitment, luciferase luminescence, 18 h | P07550 | 44,000 tested, under 10 active
Target sequence (P07550 whole entry, looked up): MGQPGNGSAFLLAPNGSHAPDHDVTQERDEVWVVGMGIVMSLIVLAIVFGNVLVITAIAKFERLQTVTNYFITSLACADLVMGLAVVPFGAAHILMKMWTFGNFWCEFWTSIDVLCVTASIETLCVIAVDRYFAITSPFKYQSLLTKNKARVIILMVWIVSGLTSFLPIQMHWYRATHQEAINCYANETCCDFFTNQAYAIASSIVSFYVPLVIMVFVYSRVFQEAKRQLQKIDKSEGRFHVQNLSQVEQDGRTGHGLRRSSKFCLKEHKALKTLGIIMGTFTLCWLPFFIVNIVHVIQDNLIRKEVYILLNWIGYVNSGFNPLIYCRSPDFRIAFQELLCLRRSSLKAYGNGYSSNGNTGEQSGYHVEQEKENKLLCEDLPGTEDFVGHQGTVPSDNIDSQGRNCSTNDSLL
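Tango cells (recombinant beta2-AR, beta-arrestin, tTA-driven luciferase), 1500/well in DMEM 1% FBS, treated 18 h at 37 °C with compounds up to 46 µM; luciferin mix added, luminescence read after 15 min; %activity curves fitted and curve-classed.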
PTAP-TSG101 blk: blocks PTAP binding to human TSG101, validation | Q99816 | Fluorescence polarization, FITC-PTAP peptide/Tsg101, 20 min | Potency, µM (titrated, usually from 115 µM), hits mostly inhibitors | 44,000 tested, under 10 active
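FITC-labeled PTAP peptide (50 nM final) binding to Tsg101 binding domain (10 uM final) read by fluorescence polarization after 20 min at r.t. in HEPES pH 7.5 buffer. Actives by CRC class, <25 µM.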
DRV1 agonist: activates human resolvin D1 receptor GPR32 | activation, % at 76.9 µM | CHO-K1 GPR32 beta-arrestin PathHunter luminescence, 90 min; zero percent set by DMSO-only wells | O75388 | 48,000 tested, 2.5% active;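 active = activation of at least 60% and not above a set upper limit, about 1 call in 100 departs from these limits; inconclusive = activation of 40% to 60%, or above that upper limit; inactive = activation under 40%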
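CHO-K1 cells stably expressing ProLink-tagged GPR32 and Enzyme Activator-tagged beta-arrestin were seeded at 2,500 cells/well overnight, exposed to compounds for 90 min at 37 °C, then read by beta-Gal complementation chemiluminescence after 1 h detection reagent.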
Each line names hits and unclear results; the compound was inactive in the other large screens; ! = a repeat was not active. Unless noted, calls follow the shape of the dose curve; as a rule, active = well fitted curve in the direction sought with a large enough effect; inconclusive = small, poorly fitted or top-dose-only effect, or another doubt; inactive = no such curve, though single readings can be large; an effect the other way counts as inactive or inconclusive.

CCC(=O)N1CCc2cc(Br)cc(S(=O)(=O)CCC(=O)N3CCN(c4cccc(C)c4)C(C)C3)c21 (stereo not given)	none
COc1ccc(CCNC(=O)CSc2cn(CCNC(=O)c3ccccc3F)c3ccccc23)cc1OC	DRV1 agonist 80
Cc1cccc(OCC(O)CNC(C)(C)C)c1C (stereo not given)	none (no result: GALK inh, B2AR arrestin ag, PTAP-TSG101 blk)
CCOC(=O)C1CCCN(C(=O)c2cc3c(=O)n(C)c4ccccc4c3s2)C1 (stereo not given)	DRV1 agonist 103
O=C(Cn1nnnc1-c1ccccc1F)Nc1ccc(OC(F)(F)F)cc1	DRV1 agonist 75
Cc1ccc(NC(=O)c2c(NC(=O)C(F)(F)F)sc3c2CCCCC3)cc1	DRV1 agonist 62
Cc1onc(-c2c(Cl)cccc2Cl)c1C(=O)Cl	none (no result: GALK inh, B2AR arrestin ag, PTAP-TSG101 blk)
Cc1c(OCC(F)(F)F)ccnc1CS(=O)c1nc2ccccc2[nH]1 (stereo not given)	DRV1 agonist 60! (no result: GALK inh, B2AR arrestin ag, PTAP-TSG101 blk)
Cc1cc(OCC(=O)Nc2cnn(CCCC(=O)O)c2)ccc1Cl	DRV1 agonist 82
CC(=O)Nc1ccc(NC(=O)c2nc(SCc3ccccc3C)ncc2Cl)cc1	DRV1 agonist 65
COCCCOc1ccnc(CS(=O)c2nc3ccccc3[nH]2)c1C (stereo not given)	none (no result: GALK inh, B2AR arrestin ag, PTAP-TSG101 blk)
OCCN(CCO)c1nc(N2CCCCC2)c2nc(N(CCO)CCO)nc(N3CCCCC3)c2n1	DRV1 agonist 108! (no result: GALK inh, B2AR arrestin ag, PTAP-TSG101 blk)
Cc1cccc(N(CC(=O)NCCSCc2ccc(Cl)cc2)S(C)(=O)=O)c1C	DRV1 agonist inconclusive
COc1ccc(NC(=O)CSc2ccc(-c3cccs3)nn2)cc1	DRV1 agonist 112
Cc1cc(C)cc(-n2c(SCC(=O)N3CCc4ccccc43)nc3c([nH]c4ccccc43)c2=O)c1	none
Cc1ccc(CNc2ncnc3c2cnn3-c2ccc(Cl)cc2)cc1	none
Fc1ccc(NCc2cccn2-c2nnc(N3CCOCC3)s2)cc1	DRV1 agonist 67
Cc1ccc(-n2ncc3c(N4CCN(C)CC4)ncnc32)cc1C	DRV1 agonist 75
COc1ccc(NC(=O)c2c(C)oc3ccc(O)c(CN4CCCC(C)C4)c23)cc1 (stereo not given)	DRV1 agonist 61
Cc1ccccc1CSc1cn(CCNC(=O)c2cccs2)c2ccccc12	none
Cc1cccc(N2CCN(C(=O)CCNS(=O)(=O)c3ccc4c(c3)CCN4C(=O)C3CC3)CC2C)c1 (stereo not given)	DRV1 agonist inconclusive
CCOc1ccc(NC(=O)CN2C(C(=O)OC)=C(c3ccccc3)c3cc(Cl)ccc3S2(=O)=O)cc1	none
COc1ccc(CCNc2oc(COc3cccc(C)c3)nc2C#N)cc1OC	DRV1 agonist 111
CC(=O)N1CCc2cc(CNS(=O)(=O)c3ccc(C(C)(C)C)cc3)ccc21	none
O=C(CSc1cn(CCNC(=O)c2ccccc2F)c2ccccc12)Nc1ccccc1F	none
CCOc1cccc(NC(=O)C2CC(=O)N(C)C(=Nc3ccc(F)cc3)S2)c1 (stereo not given)	DRV1 agonist 78
COc1ccccc1N1CCN(CC(O)COc2cc(OC)c(OC)c(OC)c2)CC1 (stereo not given)	none (no result: GALK inh, B2AR arrestin ag, PTAP-TSG101 blk)
COc1ccc(NC(=O)c2c(C)oc3ccc(O)c(CN4CCC(C)CC4)c23)cc1	none
CC1CC(=O)NN=C1c1ccc(NCC(C)(C)NCC(O)COc2cc(Cl)ccc2C#N)cc1 (stereo not given)	none (no result: GALK inh, B2AR arrestin ag, PTAP-TSG101 blk)
COc1ccccc1Cc1nc2ccccc2nc1SCC(=O)N1CCC(C)CC1	DRV1 agonist 64
COc1ccc(Nc2oc(-c3ccc(COc4cccc(C)c4)o3)nc2C#N)cc1	DRV1 agonist 97
CCCNC(=O)c1c(NC(=O)c2ccccc2)sc2c1CCC(C(C)(C)C)C2 (stereo not given)	none
Cc1nc2nncn2c(NCc2ccc(Cl)cc2)c1C	DRV1 agonist 76
O=C(CSc1cn(CCNC(=O)c2c(F)cccc2F)c2ccccc12)Nc1ccccc1F	DRV1 agonist 66
CCCCCCCCCCCCCCCCCCNC(=O)OC1CCN(C(=O)OC[C@H](COC(=O)N(Cc2cccc[n+]2CC)C(=O)c2ccccc2OC)OC)CC1	none (no result: GALK inh, B2AR arrestin ag, PTAP-TSG101 blk)
Fc1cccc(NCc2cccn2-c2nnc(N3CCOCC3)s2)c1	DRV1 agonist 66
N#C/C(=C1/SC[C@@H](c2ccc(Cl)cc2Cl)S1)n1ccnc1	none (no result: GALK inh, B2AR arrestin ag, PTAP-TSG101 blk)
O=C(NCc1ccc(F)cc1)C1CCN(c2ncnc3c2nc2n3CCCCC2)CC1	none
Cc1n[nH]c(C)c1CCc1nc2c3ccccc3nc(SCC(=O)Nc3ccc(F)cc3)n2n1	DRV1 agonist 72
Nc1nc2ccccc2n1Cc1ccc(F)cc1	none (no result: GALK inh, B2AR arrestin ag, PTAP-TSG101 blk)
Cc1cccc(N(CC(=O)NCCSc2ccc(Cl)cc2)S(C)(=O)=O)c1C	DRV1 agonist 103
Cc1ccc(-n2ncc3c(N4CCN(c5ccccc5)CC4)ncnc32)cc1C	none
Cc1ccccc1NCc1cccn1-c1nnc(N2CCOCC2)s1	none
CCc1ccccc1NC(=O)CSc1nnc(COc2ccccc2Cl)o1	DRV1 agonist 69
Cc1ccc(Cl)cc1-n1ncc2c(NCc3ccc(F)cc3)ncnc21	none
CCOc1ccc(Nc2oc(-c3ccc(COc4ccc(C)cc4)o3)nc2C#N)cc1	DRV1 agonist 67
Cc1cc2oc3c(c(=O)c2cc1C)C(c1ccc(C(C)C)cc1)N(c1nc(C)c(C)s1)C3=O (stereo not given)	none
CCC(=O)N1CCc2cc(S(=O)(=O)CCC(=O)N3CCN(c4cccc(C)c4)C(C)C3)ccc21 (stereo not given)	DRV1 agonist 66
CCC(=O)N1CCc2cc(CNS(=O)(=O)c3ccc(C(C)C)cc3)ccc21	DRV1 agonist 109
COc1ccc(CNC(=O)C(=O)NCC(c2ccco2)S(=O)(=O)c2cccs2)cc1 (stereo not given)	none
Cc1nc2c(c(C)nn2C(C)(C)C)c(C)c1CCC(=O)Nc1ccc(F)cc1	DRV1 agonist 74
Cc1ccc(Cl)cc1-n1ncc2c(NCCc3ccccc3)ncnc21	DRV1 agonist 101
COc1cc2ncnc(Nc3ccc(F)c(Cl)c3)c2cc1OCCCN1CCOCC1	DRV1 agonist 77 (no result: GALK inh, B2AR arrestin ag, PTAP-TSG101 blk)
CCCCOc1ccc(NC(=O)Cn2nnnc2-c2ccccc2F)cc1	none
Cc1cccc(N(C)C(=O)CCNS(=O)(=O)c2ccc3c(c2)CCN3C(=O)C2CC2)c1	DRV1 agonist 71
Cc1ccc(-n2ncc3c(NCc4ccccc4)ncnc32)cc1Cl	DRV1 agonist 62
Cc1ccc(SCCNC(=O)CN(c2cccc(C)c2C)S(C)(=O)=O)cc1	DRV1 agonist 76
Cc1ccc(Cl)cc1-n1ncc2c(NCCCc3ccccc3)ncnc21	DRV1 agonist 78
O=C(NCCn1cc(SCc2ccccc2F)c2ccccc21)c1cccs1	DRV1 agonist 67
Cc1nn(C)c2c1c(-c1ccccc1)cc(=O)n2CC(=O)NC(C)(C)C	DRV1 agonist 91
O=C(CCNS(=O)(=O)c1ccc2c(c1)CCN2C(=O)C1CC1)N1CCN(c2cccc(C(F)(F)F)c2)CC1	DRV1 agonist 74
Cc1cccc(Nc2cc(C)nc3nc(Cc4ccc(Cl)cc4)nn23)c1	none

Screening results deposited in PubChem BioAssay by National Center for Advancing Translational Sciences (NCATS).
